# A number with no mark means an inactive call. Activity calls are given as the source filed them.
# Assay: plasmodial surface anion channel blockers, osmotic lysis – cell-based, P. falciparum Indochina, OD700, 1 h, primary screen (AID 1154)
# Settings: P. falciparum Indochina infected RBC osmotic lysis, higher = more signal, called active from +8 up or from −8 down
row,SMILES,z-score
1,C=CCN1C(=O)[C@]2(O[C@H](CCO)[C@@H]([Si](C)(C)c3ccc(OC)cc3)[C@@H]2C)c2cc(N3C(=O)c4cccc5cccc3c45)ccc21,6.44
2,C[N+](C)(C)CCCCNC(=O)[C@H]1C[C@H]2C(=O)N[C@@H](Cc3ccccc3)C(=O)N2[C@H]1c1ccc(O)cc1,0.891
3,COC(=O)[C@@]1(Cc2ccc(F)cc2)[C@H]2c3cc(C(=O)N4CCCC4)n(Cc4cc(C)n(C)n4)c3C[C@H]2CN1C(=O)c1ccccc1,2.02
4,Cc1ccc(S[C@]2(C(=O)NCC(F)(F)F)CC(=O)N(C(C)C)[C@@H]2c2ccc(CO)cc2I)cc1,4.6
5,CO[C@H]1O[C@H](CO)[C@@H](OC(=O)Nc2ccc(Br)cc2)[C@H](OC(=O)c2cc3ccccc3[nH]2)[C@H]1OC(=O)c1cc2ccccc2[nH]1,1.39
6,COc1ccc(CCNC(=O)[C@@]2(Sc3ccc(C)cc3)CC(=O)N(C3CCCCC3)[C@@H]2c2ccc(CO)cc2I)cc1,2.91
7,CC(C)c1ccc(NN2C(C(O)c3cc(C(F)(F)F)cc(C(F)(F)F)c3)C=CC3C(=O)N(c4ccccc4)C(=O)C32)cc1 (stereo not given),3.24
8,COc1ccc([C@H]2OC[C@@H]3CC4(CC=CC4)C(=O)N32)cc1,0.486
9,CN1C(=O)C2C=CC(C(O)C3CC=CCC3)N(NC(=O)OC(C)(C)C)C2C1=O (stereo not given),0.23
10,N#Cc1ccc(NN2C(C(O)c3c(F)cccc3Cl)C=CC3C(=O)N(c4ccccc4)C(=O)C32)cc1 (stereo not given),22 (active)
